# ALR inh: blocks human ALR sulfhydryl oxidase activity | inhibition, % (test concentration not listed) | purified ALR, DTT oxidation, H2O2 HRP-luminol luminescence | 290,000 compounds, 3.8% hits | P55789;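 active means mean replicate inhibition above about 79%, with every replicate also reaching it, limit read from the data; inconclusive means only one of the two criteria met; inactive means mean below limit and not every replicate reaching it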
# Target sequence (P55789 whole entry, looked up): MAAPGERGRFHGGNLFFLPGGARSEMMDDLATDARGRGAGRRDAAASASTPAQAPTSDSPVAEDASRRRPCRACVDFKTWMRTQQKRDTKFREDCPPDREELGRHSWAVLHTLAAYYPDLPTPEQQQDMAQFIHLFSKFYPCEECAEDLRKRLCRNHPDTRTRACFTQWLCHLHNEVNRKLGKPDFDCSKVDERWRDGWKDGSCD
# LANA-H2B inh: blocks KSHV LANA binding to histone H2A/H2B. inhibition, % (test concentration not listed). AID 2629. cell-free LANA-H2A/H2B peptide, fluorescence polarization. 320,000 compounds, 0.6% hits; in the data active means inhibition mostly above about 10%, no sharp cut-off; inactive means mostly below about 6.7%
# rCAG binder: molecules binding r(CAG) RNA repeats. r(CAG) RNA repeat, TO-PRO-1 dye displacement fluorescence. inhibition, % at 3 µM. 370,000 compounds, 1.3% hits;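 active means inhibition above the plate cutoff, the mean of all test compounds on that plate plus 3 SD, cut at about 35% in these data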;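 further: 0% = DMSO alone and 100% = 100 µM mitoxantrone as full dye displacement; higher means more dye released from RNA so lower well fluorescence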
# ABHD5 PLIN5 PPI: inhibitors of human ABHD5-perilipin-5 interaction. Q00G26+Q8WTS1. Split G. princeps luciferase complementation, luminescence, 4 h. inhibition, % at 4 µM. 360,000 compounds, 0.78% hits;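 active means inhibition above the mean inhibition across every tested compound plus 3 SD, cut at about 22% in these data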;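 further: 0% = DMSO only wells and the 100% control is not disclosed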
# PRMT1 FP inh: inhibitors of human PRMT1. 370,000 compounds, 1.3% hits. recombinant PRMT1, activity-based probe fluorescence polarization. Q99873. inhibition, % at 2.79 µM;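 active means inhibition above about 21% made by adding two undisclosed values, limit read from the data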
# Rtt109 HAT inh: C. albicans Rtt109 histone acetyltransferase inhibition. Q5AAJ8. purified Rtt109/Vps75, ThioGlo CoA-SH fluorescence, 4 h. inhibition, % at 34.9 µM. 330,000 compounds, 0.16% hits. AID 540336;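 active means inhibition of at least 50% in every replicate; inconclusive means best replicate reaches 50% inhibition but some replicates fall short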
# Target sequence (Q5AAJ8 whole entry, looked up): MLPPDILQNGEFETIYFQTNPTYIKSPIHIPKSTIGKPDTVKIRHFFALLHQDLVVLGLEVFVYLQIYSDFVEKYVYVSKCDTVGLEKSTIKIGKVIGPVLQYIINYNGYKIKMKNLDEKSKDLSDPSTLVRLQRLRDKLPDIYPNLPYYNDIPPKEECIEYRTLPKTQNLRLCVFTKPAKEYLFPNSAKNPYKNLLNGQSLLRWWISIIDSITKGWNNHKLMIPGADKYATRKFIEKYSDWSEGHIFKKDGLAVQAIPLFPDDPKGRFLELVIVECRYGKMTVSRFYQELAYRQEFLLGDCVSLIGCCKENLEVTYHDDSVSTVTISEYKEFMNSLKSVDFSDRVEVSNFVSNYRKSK
# An asterisk follows results filed as active; ? = inconclusive; nt = no result given; + = active, no number. Rows were chosen to be rich in hits. Some 5.9% of all compounds tested hit in one or more screens of this group.
SMILES,ALR inh,LANA-H2B inh,rCAG binder,ABHD5 PLIN5 PPI,PRMT1 FP inh,Rtt109 HAT inh
Cc1cc(Cc2cc(C)c(N)cc2C)c(C)cc1N,97.0*,-2.3,-0.4,1.1,-1.9,-2.8
COc1ccc(S(=O)(=O)C(C#N)c2nc3ccccc3nc2N2CCCCC2)cc1 (stereo not given),7.9,-3.2,5.7,0.6,5.4,-8.9
Cc1onc(-c2ccccc2)c1C(=O)N1CCN(C(=O)C(=O)c2cccc(C(F)(F)F)c2)CC1,nt,nt,-1.1,nt,-2.8,nt
Cc1ccc(C)c(C(=O)OCC(=O)NC(=O)NCc2ccccc2)c1,nt,nt,-1.2,-14.8,-3.2,nt
COc1ccc(C(Cl)=C(c2ccc(OC)cc2)c2ccc(OC)cc2)cc1,-0.3,38.6*,6.8,-9.1,1.9,-1.4
Nn1c(Nc2ccccc2)nc2sc3c(c2c1=O)CCCC3,81.5*,2.3,7.4,-7.4,2.8,-2.4
CCOc1ccc(NC(=O)CSc2nc3c(c(=O)n2C)SC(C)C3)cc1 (stereo not given),98.4*,-5.7,2.8,-3.2,0.3,-28.6
CC(=O)OCCNc1cc(SCc2ccco2)c2nonc2c1[N+](=O)[O-],nt,4.5,nt,10.0,nt,5.6
N#C/C(=C/c1ccc(N2CCCCCC2)o1)c1ccc(F)cc1,17.2,0.6,nt,70.7*,nt,-4.9
COCCCN1CC(=O)N2C(c3cccc(OC)c3)c3[nH]c4ccccc4c3C[C@H]2C1=O (stereo not given in full),99.5*,-0.5,-3.4,1.8,2.2,1.3
CCc1cc2c(nc1CC)CCCN2S(=O)(=O)c1cccs1,nt,nt,-0.1,nt,-1.8,nt
Nn1c(SCC(=O)Nc2ccc3c(c2)OCCO3)nnc(CCC(=O)O)c1=O,93.2*,-1.8,6.3,-12.5,2.0,12.0
CC(C)(C)c1ccc(S(=O)(=O)N2CCC(C(=O)N3CCN(C4CCCCC4)CC3)CC2)cc1,nt,nt,2.4,nt,-2.3,nt
COc1cc(OC)cc(C(=O)NC2CCSC2=O)c1 (stereo not given),4.5,-4.1,1.1,-1.3,2.5,-1.0
COc1ccc(C(=O)Nc2ccc(S(=O)(=O)Nc3cc(C)nc(C)n3)cc2)c(OC)c1,2.6,-8.3,13.3,1.7,21.2*,0.0
COc1cc(-c2cc(C(=O)O)c3c(OC)c(OC)c(OC)cc3n2)ccc1O,97.8*,-1.4,7.2,0.5,2.7,3.1
O=C(NCCS(=O)(=O)N1CCN(c2ccccc2F)CC1)c1ccc2c(c1)OCO2,0.3,-1.1,-2.6,2.5,-0.4,-2.7
Cn1cnc2cc(NCc3ccccc3Cl)ccc21,89.8*,0.9,-4.8,3.4,-2.1,-1.5
CN(C)c1ccc(CNC(=O)c2ccc(CNc3c(N4CCCCC4)c(=O)c3=O)cc2)cc1,98.1*,3.0,2.2,-4.8,1.1,-3.1
CC(=O)Nc1ccc(SC[C@H](CC(C)C)N2CCN(CC(C)C)CCC2=O)cc1,98.5*,-0.3,-10.1,-8.1,23.2*,8.5
CC1CCN(S(=O)(=O)c2ccc(C(=O)Nc3nnc(-c4ccco4)o3)cc2)CC1,8.5,2.4,18.4,8.7,-4.5,18.2
Cc1cc(S(=O)(=O)N2CCN(CC(=O)NCCc3cccs3)CC2)ccc1Br,-4.7,+,-1.6,-4.7,-5.3,1.2
CC(C)(C)N/N=C1\CC(c2ccccc2)Oc2ccccc21 (stereo not given),14.1,3.2,-1.1,-4.8,-5.0,5.8
CCCC(c1nnnn1Cc1ccco1)N1CCN(c2ccccc2)CC1 (stereo not given),87.9*,0.7,-3.9,-0.3,2.3,-6.0
Cc1ccc(S(=O)(=O)NNC(=S)Nc2cccc(F)c2)cc1,98.8*,-1.8,1.4,-0.6,5.0,20.9
SMILES,ALR inh,LANA-H2B inh,rCAG binder,ABHD5 PLIN5 PPI,PRMT1 FP inh,Rtt109 HAT inh
Cc1ccc(NC2=C([N+](=O)[O-])CS(=O)(=O)C2)cc1,1.6,27.9*,13.3,8.3,2.6,15.9
Cc1ccc(N2C(=O)N(CC(=O)Nc3ccc(C)c(C)c3[N+](=O)[O-])C(=O)C2C)cc1 (stereo not given),-0.2,129.7*,3.7,1.8,2.5,5.2
COCCn1c(CCc2ccccc2)n[nH]c1=S,85.2*,1.4,-1.9,0.1,2.1,-7.1
O=S(=O)(NC1CCCCC1Nc1ccc(Cl)cc1)c1ccccc1 (stereo not given),?,2.2,3.7,-4.0,-0.9,-2.4
COc1cc(NC(=O)c2cc(OC)c(OC)c(OC)c2)ccc1NC(=O)c1cccs1,1.5,-1.1,-0.2,-2.7,-0.3,-2.2
Cc1oc(-c2cccs2)nc1CS(=O)CC(=O)NCCc1ccccc1 (stereo not given),98.4*,2.5,7.9,-0.2,22.2*,-7.4
CN(C)CCNc1ccc2nnn3c4ccc(O)cc4c(=O)c1c23,nt,nt,13.3,-24.4,5.6,1.5
CCCN1C(=O)c2[nH]nc(-c3ccccc3)c2C1c1ccc(C)cc1 (stereo not given),nt,nt,0.1,nt,0.4,nt
O=c1c(=O)n(CCO)n(CCO)c(=O)n1CCO,nt,nt,0.0,-0.1,0.1,nt
CN=c1scc(C)n1/N=C/c1cc(Br)c(O)c(OC)c1,99.0*,-1.6,3.8,-7.7,0.7,-0.9
CC1(C)CC(=O)C=C(Nc2ccccc2NC(=O)c2cc(Cl)ccc2F)C1,nt,nt,-1.1,nt,-1.7,nt
COc1cccc(CC(=O)N(Cc2ccccc2)c2ccccc2C(=O)Nc2cc(OC)ccc2OC)c1,nt,nt,6.6,nt,2.1,nt
O=C(CSc1nc2ccccc2nc1N1CCOCC1)N1CCN(S(=O)(=O)c2cccc([N+](=O)[O-])c2)CC1,nt,nt,7.7,nt,-2.1,nt
Clc1ccc(C2=NNC(=NCc3ccc4c(c3)OCO4)SC2)cc1,0.0,5.5,13.7,-18.2,13.8,9.1
Cc1nc(N2CCN(c3ccccc3)CC2)[nH]c(=O)c1C,96.8*,-6.2,-1.4,6.8,-2.7,-2.5
Nc1cccc(Nc2ccccc2)c1,99.2*,9.7,2.1,-3.3,-5.3,2.8
COc1cccc([C@@H](NC(=O)C(F)(F)F)[C@@H]2CCCC=C2c2ccccc2)c1,nt,nt,2.1,nt,-6.1,nt
C[C@@H]1[C@@H](c2ccccc2)c2cc3ccccc3nc2C(=O)C[C@@H]1C(=O)N1CCCC1,nt,nt,9.5,nt,0.5,nt
Cc1cc(NS(=O)(=O)c2ccc(NC(=O)CSc3nnc(-c4ccccn4)n3Cc3ccco3)cc2)nc(C)n1,nt,nt,21.8,nt,1.5,nt
Cc1cc2n(n1)C(c1sccc1C)Nc1ccccc1-2 (stereo not given),90.6*,-2.1,-0.3,0.6,2.7,9.4
Cc1occc1C(=O)NCc1ccccn1,82.3*,3.1,-0.4,-2.4,3.0,5.6
O=C(Nc1ccc(CN2CCOCC2)cc1)c1cc2ccccc2o1,-8.4,-0.9,-6.5,-11.4,-2.4,-7.0
Cc1cccc(C(=O)Nc2sc(-c3ccccc3)cc2C(=O)O)c1,-15.7,6.4,93.8*,1.0,8.3,7.7
O=C(N1CCC(C(O)(c2ccccc2)c2ccccc2)CC1)n1ncc(C(O)(c2ccccc2)c2ccccc2)n1,nt,nt,nt,nt,-1.8,nt
O=C(O)C1=CCC=CC1C(=O)O (stereo not given),nt,nt,1.7,1.9,4.7,nt
